49 molecules from PubChem BioAssay AID1948 (National Center for Advancing Translational Sciences (NCATS), 2009) can be followed below.

Hit rate of the full screen: of about 110,000 compounds, about 20 (0.02%) were called active. Inconclusive results (about 2%) are left out. The full list was thinned out, with actives kept by preference. A number with no mark means an inactive call. Calls come from the whole dose curve; as a rule, active = well fitted activation curve with a large enough effect; inconclusive = small, poorly fitted or top-dose-only effect; inactive = no such curve, though single readings can be large or run the other way.

A short description of the assay: qHTS Assay for Compounds that Induce Erasure of Genomic Imprints.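 Note: 0% = negative control wells on the plate.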 Conditions: mouse ES Peg3-LacZ reporter, beta-gal luminescence, 40 h; series mostly up to 10.9 µM; activity change, positive = activation: at the top concentration. The text has this:
qHTS Assay for Compounds that Induce Erasure of Genomic Imprints NIH Chemical Genomics Center [NCGC] NIH Molecular Libraries Screening Centers Network [MLSCN] Assay Submitter (PI): JEFFRIES, SEAN, NCGC, University of Cambridge NCGC Peg3 Imprinting Assay Overview Genomic imprinting is the epigenetic process whereby genes are expressed in a parent of origin fashion. […] Unlike some forms of epigenetic silencing that can be overcome by overexpression of transcription factors, genomic imprinting stably represses the expression of one allele despite potentially high levels of expression from the other allele. […] During mouse embryonic day 11.5 imprints are erased in PGCs so that sex specific imprints can be reestablished during gametogenesis. Embryonic germ (EG) cells can be derived from developing PGCs at embryonic day 11.5 and these cells often lack genomic imprints. […] Embryonic stem (ES) cells are a cell type similar to EG cells in phenotype and transcriptional profile, yet ES cells maintain genomic imprints. This similarity between ES and EG cells prompted us to use ES cells to look for factors which could induce imprint erasure. To investigate the stability of genomic imprinting, ES cells were derived from mice with an insertion of a LacZ-Neomycin reporter construct in the Peg3 locus. Peg3 is an imprinted locus where gene expression is restricted to the paternal allele. […] Using LacZ expression we are able to monitor the state of the Peg3 imprint. In order to dissect the mechanisms involved in imprint erasure using a forward chemical genetics approach we developed a cell based phenotype assay using an endogenous silence imprinted locus. This assay utilizes maternally inherited Peg3LacZ-Neo ES cells by monitoring the LacZ expression from the normally silent Peg3 allele. To facilitate screening, high-density feeder-free ES cell culture has been optimized so that ES cells can be grown in 1536 for over four days without feeding or washes. The assay uses a luminescence based read out for LacZ activity and is a homogenous assay optimal for HTS.
NCGC Peg3 Imprinting Assay Protocol Summary ES cell lines were derived from blastocysts taken from Peg3LacZ-Neo x129 matings. Lines were sexed and genotyped for the Peg3LacZ-Neo allele. Female cells carrying the reporter allele were used in this study. Cells were derived on a layer of mouse embryonic fibroblasts and passaged multiple times before switching to feeder free culture. Cells were maintained feeder free on gelatin coated dishes in DMEM/F12 media supplemented with 15% FBS, 2mM L-glutamine, 100 units/ml penicillin, 100ug/ml streptomycin, 0.1mM MEM nonessential amino acids, 1mM sodium pyruvate, 0.1% sodium bicarbonate, 0.1mM 2-Mercaptoethanol, and 400 units/ml leukemia inhibitory factor (LIF) at 37C with 5% CO2. The assay was performed in 1536-well format. A single luminescence read was taken at the end of the assay and the data was normalized by plate to internal negative controls. Maximum efficacy and AC50 values were calculated from dose-response data using the standard Hill equation. 1536 well plates were filled with 0.5ul of 0.1% gelatin per well, spun down and incubated for at least 30 min at 37C. The ES cells were then trypsini Peg3 1536-well assay protocol: (1)Plate 0.5ul/well 0.1% gelatin in white tissue culture treated 1536-well plates, spin and incubate at 37C for at least 30 min. (2)Add 5ul/well (300 cells) of ES cell suspension from freshly trypsinized cells and incubate at 37C, 5% CO2 for 40 hours. (3)Add 5ul/well of freshly prepared BetaGlo solution and incubate at room temperature for 5 minutes. (4)Read luminescence on the ViewLux plate reader. Keywords Genomic Imprinting, Germ Cells, Embryonic Stem Cell, DNA Methylation, Peg3, qHTS, NIH roadmap, NCGC
(In general: qHTS replaces the single test concentration by a dilution series.)
Take `Cc1ccc(OCCSc2nc(C)c(Cc3ccccc3)c(=O)[nH]2)cc1`: the “activity change, positive = activation” value is -7.4%.

With `Cc1cccc(CSc2nc3ccncc3n2Cc2ccc(C(=O)O)cc2)c1`, the “activity change, positive = activation” value was -11.1%.

For the molecule `CCN(CCCNC(=O)c1cc2c(=O)n(CC)c3ccccc3c2s1)Cc1ccccc1`, the “activity change, positive = activation” value is -11.1%.

In the case of `Cc1cc(Cl)ccc1OCC(=O)N(Cc1ccc(N(C)C)cc1)C1CCS(=O)(=O)C1` (centres undefined), the “activity change, positive = activation” value was 10.5%.

Consider `CCc1nn(CC(=O)NCC(C)c2ccccc2)c(=O)c2cc3occc3n12` (centres undefined), for which the “activity change, positive = activation” value was -4.37%.

Regarding `CCOc1ccc(NC(=O)c2cc(S(=O)(=O)N3CCCC3)c[nH]2)cc1`, the “activity change, positive = activation” value is -5.17%.

On to `CCOc1ccc(C2C(=O)N(C3CCCCC3)CC(=O)N2CCC2=CCCCC2)cc1OC` (centres undefined), for which the “activity change, positive = activation” value was 6.2%.

Consider `Cn1c(=O)c2c(nc(SCC(=O)Nc3ccc(F)cc3)n2Cc2ccccc2)n(C)c1=O`, for which the “activity change, positive = activation” value is -8.43%.

For the molecule `COC(=O)c1cnc(N2CCN(c3ccccc3OC)CC2)c2ccccc12`, the “activity change, positive = activation” value was 2.25%.

For the molecule `Cc1c(Cl)cccc1NC(=O)C(=O)NCCc1csc2nc(-c3ccccc3F)nn12`, the “activity change, positive = activation” value is -1.33%.

With `COc1ccc(Cc2nc3ccc(C(=O)NCc4ccccc4C)cc3o2)cc1`, the “activity change, positive = activation” value was -10.1%.

On to `CCN1CCN(c2cc(C)c3cc(NC(=O)c4cc(Cl)ccc4OC)ccc3n2)CC1`, for which the “activity change, positive = activation” value is -33.9%.

Regarding `CC(=O)Nc1cc(C(=O)NCc2ccc(F)cc2Cl)ccc1Sc1ccc(Cl)cc1`, the “activity change, positive = activation” value is 3.52%.

Take `CCc1nn(CC(=O)N2CCN(c3ccc(Cl)cc3)CC2)c(=O)c2cc3occc3n12`: the “activity change, positive = activation” value was 13.7%.

In the case of `COc1cc(C(=O)Nc2ccc(OCc3cc(=O)n4ccc(C)cc4n3)cc2)cc(OC)c1OC`, the “activity change, positive = activation” value was -13.3%.

As to `COc1ccc(OC)c(CNC(=O)CN2C(=O)CCn3nc(-c4cn(C)c5ccccc45)cc32)c1`, the “activity change, positive = activation” value was -8.77%.

In the case of `COc1ccc(OC)c(NC(=O)CN2CCCN(Cc3cc(C)ccc3C)S2(=O)=O)c1`, the “activity change, positive = activation” value was -5.63%.

For `O=C(Nc1c(C(=O)N2CCN(c3ccc(F)cc3)CC2)oc2ccccc12)c1ccco1`, the “activity change, positive = activation” value was 14.6%.

In the case of `CC1CCC2(CC1)N=C(c1ccccc1)C(=O)N2CC(=O)Nc1ccc(F)c(Cl)c1` (centres undefined), the “activity change, positive = activation” value was -6.53%.

On to `Fc1ccccc1Oc1ncnc2c1oc1ccccc12`, for which the “activity change, positive = activation” value is 13.2%.

In the case of `COc1ccc2c(c1)C=C(C(=O)NCc1cc(Br)ccc1OC)CO2`, the “activity change, positive = activation” value is 2.77%.

On to `COc1ccc(Cn2cc(C(=O)c3ccc(C)cc3)c(=O)c3cc(OC)c(OC)cc32)cc1`, for which the “activity change, positive = activation” value is -10.5%.

Regarding `COc1ccccc1CNS(=O)(=O)c1cc(Br)cc2c1N(C(C)=O)C(C)C2` (centres undefined), the “activity change, positive = activation” value was -8.34%.

Consider `CCN1CCc2nc3sc(C(=O)Nc4ccccc4OC(F)(F)F)c(N)c3cc2C1`, for which the “activity change, positive = activation” value was -7.94%.

As to `COc1ccc(CCn2cc3c(c2-c2ccc(Br)cc2)c(=O)n(C)c(=O)n3C)cc1OC`, the “activity change, positive = activation” value is -14%.

On to `Cc1ccccc1NC(=O)Cn1c(=O)n(CC2CCC(C(=O)NCCc3ccccc3)CC2)c(=O)c2ccccc21` (centres undefined), for which the “activity change, positive = activation” value was -6.05%.

As to `CCOc1ccc(CNC(=O)c2cc(=O)[nH]c3ccc(S(=O)(=O)N4CCCCC4)cc23)cc1`, the “activity change, positive = activation” value is -16.4%.

For the molecule `COc1ccccc1CNCc1ccc(C(=O)O)s1`, the “activity change, positive = activation” value was 24.7%.

`CCc1cccc(NC(=O)CSc2nccn2C)c1`: the “activity change, positive = activation” value was -8.86%.

As for `COc1cc(OC)c(NC(=O)N2CC3CCCN3c3ccccc32)cc1Cl` (centres undefined), the “activity change, positive = activation” value was -4.34%.

With `CCOc1cc(C2C(C(=O)OC)=C(C)NC3=C2C(=O)c2ccccc23)ccc1O` (centres undefined), the “activity change, positive = activation” value was -3.7%.

As to `CC1CCN(S(=O)(=O)c2ccc3c(ccn3CCC(=O)NCc3ccc(N(C)C)cc3)c2)CC1`, the “activity change, positive = activation” value was 12%.

On to `O=C(C1CCC(Cn2c(=O)c3sccc3n(Cc3ccccc3F)c2=O)CC1)N1CCCCC1` (centres undefined), for which the “activity change, positive = activation” value was 9.72%.

Take `CC(=O)OC1=C(C(C)=O)N(Cc2ccccc2)S(=O)(=O)c2ccccc21`: the “activity change, positive = activation” value was -8.79%.

For `COc1ccc(-c2nc3ccccc3o2)cc1NC(=O)c1cc([N+](=O)[O-])ccc1N1CCOCC1`, the “activity change, positive = activation” value is -12.3%.

As to `COc1ccc(Cl)cc1-n1c(CCC(=O)O)ccc1-c1ccc(C)cc1`, the “activity change, positive = activation” value is 4.72%.

Turning to `COc1ccccc1CNC(=O)c1ccc(CS(=O)c2ccccc2Cl)o1` (centres undefined), the “activity change, positive = activation” value was -10.1%.

As to `COc1ccc(C(=O)Nc2cccc(C(=O)OCc3cc(=O)n4c5c(sc4n3)CCCC5)c2)cc1`, the “activity change, positive = activation” value was -92.1%.

`CCN(c1ccc(Cl)cc1)S(=O)(=O)c1nnc(NC(=O)c2ccco2)s1`: the “activity change, positive = activation” value was -13.6%.

Consider `COc1cc(OC)cc(-c2nc3nc(C)c(CCC(=O)Nc4ccc(C)cc4)c(C)n3n2)c1`, for which the “activity change, positive = activation” value was -11.7%.

For the molecule `CCOc1ccccc1NC(=O)Cn1c(=O)n(-c2cccc(C)c2)c(=O)c2c1c1cc(OC)ccc1n2C`, the “activity change, positive = activation” value is -9.1%.

For the molecule `Cc1ccc(CN2C(=O)SC(Nc3ccccc3)C2=O)cc1` (centres undefined), the “activity change, positive = activation” value is 3.26%.

Turning to `CCOC(=O)c1c(N)n(-c2cccc(C)c2C)c2nc3ccccc3nc12`, the “activity change, positive = activation” value was -12.5%.

For `COc1ccc(S(=O)(=O)NCCSc2nnnn2-c2ccccc2)cc1`, the “activity change, positive = activation” value was -6.91%.

For the molecule `Cc1ccc2nc(COc3ccccc3NC(=O)Nc3ccc(F)c(Cl)c3)cc(=O)n2c1`, the “activity change, positive = activation” value is -5.98%.

For the molecule `CC(Sc1oc(-c2ccco2)nc1S(=O)(=O)c1ccc(Br)cc1)c1ccccc1` (centres undefined), the “activity change, positive = activation” value was -9.57%.

On to `Cc1c(C(=O)NCc2ccccc2Br)oc2ccc3c(c12)C(=O)CC(C)(C)O3`, for which the “activity change, positive = activation” value is -7.58%.

On to `CCOc1ccc(OCC)c(NC(=O)c2c(C)nn(-c3ccccc3)c2-n2cccc2)c1`, for which the “activity change, positive = activation” value was -4.23%.

For `COc1ccc(Br)cc1C1CC(=O)Nc2c1c(C)nn2-c1nc(C)cc(C)n1` (centres undefined), the “activity change, positive = activation” value is -9.77%.
